This is an account of results in PubChem BioAssay (EPA / NIEHS).

Experiment [1] can be described thus: ATG_GRE_CIS: Attagene CIS-FACTORIAL HepG2 Assay for human Glucocorticoid Response Elements (GRE) (AID 2282947). The settings on record: HepG2 GRE cis-reporter, Attagene multiplex mRNA; actives raise or lower the signal. The essentials:
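Endogenous transcription factor activity is read through cis-element reporter constructs transiently transfected into HepG2 cells. After 24 h treatment, labelled RT-PCR products are resolved by capillary electrophoresis; DMSO sets baseline for bidirectional curve fitting.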

Experiment [2] can be described thus: ATG_ISRE_CIS: Attagene CIS-FACTORIAL HepG2 Assay for human Interferon Regulatory Factor 1 (IRF1) binding to an Interferon-Stimulated Response Element (ISRE) (AID 2282948). The settings on record: HepG2 ISRE cis-reporter (Attagene), mRNA transcription readout; actives raise or lower the signal. The essentials:
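Transiently transfected HepG2 cells carrying cis-element reporter units, dosed 24 hours. Reporter mRNA quantified by RT-PCR, fluorescent primer extension, HpaI digestion and capillary electrophoresis. Bidirectional fitting relative to DMSO.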

A short description of experiment [3]: ATG_M_32_CIS: Attagene CIS-FACTORIAL HepG2 Assay for M32 Transcription Factor (Internal Marker) (AID 2282949).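 Further: background control marker of the multiplexed CIS panel rather than a real target.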 The settings on record: HepG2 Attagene cis-factorial M32 reporter, mRNA; actives raise or lower the signal. The essentials:
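Internal background marker read-out: RT-PCR/capillary electrophoresis fluorescence of reporter transcripts from transiently transfected HepG2 cells after 24 h chemical exposure. Activity fitted bidirectionally relative to DMSO negative control.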

The nature of experiment [4]: ATG_M_06_CIS: Attagene CIS-FACTORIAL HepG2 Assay for M06 Transcription Factor (Internal Marker) (AID 2282950). The settings on record: HepG2 Attagene CIS-FACTORIAL M06 internal marker reporter; actives raise or lower the signal. In outline:
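Steps: transfect HepG2 with multiplexed cis-element reporter constructs; dose chemical 24 h; extract RNA with DNase treatment; reverse-transcribe, PCR-amplify, 6-FAM label, HpaI digest; separate fragments by capillary electrophoresis. Activity fitted both directions versus DMSO.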

In experiment [5] the target is Heat shock factor protein 1 (Homo sapiens) (UniProt Q00613). Briefly: ATG_HSE_CIS: Attagene CIS-FACTORIAL HepG2 Assay for human Heat Shock Transcription Factor 1 (HSE) (AID 2282953). The settings on record: HepG2 HSE cis-reporter, Attagene RNA transcription; actives raise or lower the signal. The essentials:
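Cells were transfected with cis-element-driven reporter constructs, dosed for 24 h, then total RNA was reverse-transcribed and reporter cDNA amplified, FAM-labelled and digested with HpaI. Fragments were resolved by capillary electrophoresis; gain or loss was fitted against DMSO.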

A short description of experiment [6]: ATG_MRE_CIS: Attagene CIS-FACTORIAL HepG2 Assay for human Metal Responsive Element (MRE) (AID 2282954). The settings on record: HepG2 MRE cis-reporter transcription, Attagene multiplex; actives raise or lower the signal. The essentials:
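Fluorescent reporter fragments separated by capillary electrophoresis give mRNA induction for the MRE unit after 24 h treatment of transfected HepG2 cells. Endogenous transcription-factor activity is read; DMSO serves as negative control and baseline.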

Experiment [7] in a line: ATG_PBREM_CIS: Attagene CIS-FACTORIAL HepG2 Assay for human Phenobarbital-responsive Enhancer Module (PBREM) (AID 2282955). Conditions: HepG2 PBREM cis-reporter, Attagene multiplexed transcription; actives raise or lower the signal. In outline:
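Multiplexed cis-reporter readout in human hepatoma HepG2 cells; PBREM-regulated transcript quantified after 24 h exposure by fluorescent RT-PCR fragment analysis. Signal changes up or down fitted relative to DMSO.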

The target in experiment [8] is Paired box protein Pax-6 (Homo sapiens) (UniProt P26367). In words: ATG_Pax6_CIS: Attagene CIS-FACTORIAL HepG2 Assay for human Paired Box 6 (PAX6) (AID 2282956). The settings on record: HepG2 CIS-FACTORIAL PAX6 reporter transcription, RNA readout; actives raise or lower the signal. The essentials:
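HepG2 cells transiently transfected with cis-promoter-driven multiplexed reporter units sensing endogenous transcription factor activity; 24 h chemical exposure. Reporter mRNA quantified by RT-PCR, 6-FAM labelling, HpaI digestion and capillary electrophoresis; bidirectional fit versus DMSO baseline.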

A short description of experiment [9]: ATG_PXRE_CIS: Attagene CIS-FACTORIAL HepG2 Assay for human Pregnane X Receptor Element (PXRE) (AID 2282957). Conditions: HepG2 Attagene CIS-FACTORIAL PXRE reporter, mRNA; actives raise or lower the signal. The essentials: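 Cis-element reporter mRNA in human hepatoma HepG2 cells is measured 24 h post-dosing by RT-PCR, primer-extension labeling and capillary electrophoresis; gain or loss of signal is fitted relative to DMSO.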

Experiment [10] in a line: ATG_PPRE_CIS: Attagene CIS-FACTORIAL HepG2 Assay for human Peroxisome Proliferator-activated Response Element (PPRE) (AID 2282958). The settings on record: HepG2 PPRE cis-element reporter, Attagene transcription factor profiling; actives raise or lower the signal. The essentials:
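DMSO served as negative control and baseline for bidirectional curve fitting. Signal came from PPRE-regulated reporter mRNA in HepG2 cells, measured 24 h post-dosing by RT-PCR, 6-FAM primer extension and capillary electrophoresis.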

A short description of experiment [11]: ATG_RORE_CIS: Attagene CIS-FACTORIAL HepG2 Assay for human RAR-related Orphan Receptor Element (RORE) (AID 2282959). Conditions: HepG2 Attagene cis-factorial RORE reporter, mRNA; actives raise or lower the signal. The essentials:
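Transfect HepG2 with MRTUs; treat 24 h; extract RNA; RT with oligo(dT); PCR with reporter-specific primers; 6-FAM primer extension; HpaI digest 2 h at 37 C; capillary electrophoresis. Fit vs DMSO, bidirectional.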

A short description of experiment [12]: ATG_Sox_CIS: Attagene CIS-FACTORIAL HepG2 Assay for human SRY-box transcription factor (SOX) (AID 2282960). Conditions: HepG2 Attagene cis-factorial SOX reporter, mRNA; actives raise or lower the signal. The essentials: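 Fluorescence-labelled cDNA fragments from reporter transcripts, sized by CE, give the signal. Cells: HepG2, transiently transfected with cis-regulated reporter units. Exposure 24 h; DMSO negative control; bidirectional curve fitting.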

In experiment [13] the target is Transcription factor Sp1 (Homo sapiens) (UniProt P08047). In words: ATG_Sp1_CIS: Attagene CIS-FACTORIAL HepG2 Assay for human Specificity Protein 1 (Sp1) (AID 2282961). Conditions: HepG2 Sp1 cis-reporter transcription, actives raise or lower the signal. The essentials: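 Chemicals are dosed onto HepG2 cells transfected with multiple cis-promoter reporter constructs, and after 24 h reporter RNA is reverse-transcribed, PCR-amplified and resolved by capillary electrophoresis for fluorescence quantitation; activity is scored up or down against DMSO.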

The nature of experiment [14]: ATG_SREBP_CIS: Attagene CIS-FACTORIAL HepG2 Assay for human Sterol Regulatory Element Binding (SREBP) (AID 2282962). Conditions: HepG2 Attagene cis-factorial SREBP reporter, mRNA; actives raise or lower the signal. In outline: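 HepG2 cells transiently transfected with multiplexed cis-promoter reporter units sensing endogenous transcription factors; reporter mRNA measured 24 h after dosing by RT-PCR, 6-FAM labeling, HpaI digestion and capillary electrophoresis. Bidirectional fit versus DMSO.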

In experiment [15] the target is Signal transducer and activator of transcription 3 (Homo sapiens) (UniProt P40763). In words: ATG_STAT3_CIS: Attagene CIS-FACTORIAL HepG2 Assay for human Signal Transducer and Activator of Transcription 3 (STAT3) (AID 2282963). The settings on record: HepG2, Attagene cis-factorial STAT3 reporter transcription; actives raise or lower the signal. In outline:
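Values derive from bidirectional fits relative to DMSO of reporter mRNA levels, measured by RT-PCR with capillary electrophoresis, in HepG2 cells carrying transiently transfected cis-regulated reporter units and exposed 24 h.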

A short description of experiment [16]: ATG_TCF_b_cat_CIS: Attagene CIS-FACTORIAL HepG2 Assay for human T-Cell-Factor with beta-catenin (TCF/b-cat) (AID 2282965). The settings on record: HepG2 TCF/beta-catenin cis-reporter transcription, actives raise or lower the signal. In outline:
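HepG2, transient MRTU transfection, cis-element-driven reporters (endogenous TFs). 24 h compound exposure. Readout: reporter mRNA by RT-PCR + 6-FAM primer extension, HpaI digest, capillary electrophoresis. Gain/loss fit vs DMSO baseline.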

In experiment [17] the target is Hepatocyte nuclear factor 6 (Homo sapiens) (UniProt Q9UBC0). Briefly: ATG_HNF6_CIS: Attagene CIS-FACTORIAL HepG2 Assay for human Hepatocyte Nuclear Factor 6 (HNF6) (AID 2282952). The settings on record: HepG2 Attagene cis-factorial HNF6 reporter transcription; actives raise or lower the signal. The essentials:
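Transiently transfected HepG2 cells expressing cis-regulated reporter transcription units were exposed to chemical for 24 h in a 24-well format. Reporter transcript abundance was determined by fluorescence capillary electrophoresis.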

Experiment [18] is described as follows: ATG_TA_CIS: Attagene CIS-FACTORIAL HepG2 Assay for human TA Basal Promoter (AID 2282964). Conditions: HepG2 Attagene CIS-factorial TA basal promoter reporter; actives raise or lower the signal. In outline: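 Steps: transfect HepG2 with MRTUs; dose 24 h; isolate RNA, DNase-treat, reverse-transcribe; PCR and FAM-label reporter cDNA; digest with HpaI 2h at 37 C; run capillary electrophoresis. Activity fitted both directions against DMSO.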

Experiment [19] concerns the target Hypoxia-inducible factor 1-alpha (Homo sapiens) (UniProt Q16665). Briefly: ATG_HIF1a_CIS: Attagene CIS-FACTORIAL HepG2 Assay for human Hypoxia Inducible Factor 1 (HIF1A) (AID 2282951). Conditions: HepG2 Attagene cis-factorial HIF1a reporter transcription; actives raise or lower the signal. The essentials:
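Cis-element reporter constructs were transiently transfected into HepG2 cells, which were treated for 24 h; reporter RNA was reverse-transcribed, amplified, labelled and resolved by capillary electrophoresis.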

Active and inactive are the calls of the source. How the source made its calls: active means hit-call score of the fitted dose curve at least 0.9, where 1 is the maximum; inactive means score below 0.9.

Sequence of Transcription factor Sp1 (Homo sapiens) (P08047 whole entry, looked up): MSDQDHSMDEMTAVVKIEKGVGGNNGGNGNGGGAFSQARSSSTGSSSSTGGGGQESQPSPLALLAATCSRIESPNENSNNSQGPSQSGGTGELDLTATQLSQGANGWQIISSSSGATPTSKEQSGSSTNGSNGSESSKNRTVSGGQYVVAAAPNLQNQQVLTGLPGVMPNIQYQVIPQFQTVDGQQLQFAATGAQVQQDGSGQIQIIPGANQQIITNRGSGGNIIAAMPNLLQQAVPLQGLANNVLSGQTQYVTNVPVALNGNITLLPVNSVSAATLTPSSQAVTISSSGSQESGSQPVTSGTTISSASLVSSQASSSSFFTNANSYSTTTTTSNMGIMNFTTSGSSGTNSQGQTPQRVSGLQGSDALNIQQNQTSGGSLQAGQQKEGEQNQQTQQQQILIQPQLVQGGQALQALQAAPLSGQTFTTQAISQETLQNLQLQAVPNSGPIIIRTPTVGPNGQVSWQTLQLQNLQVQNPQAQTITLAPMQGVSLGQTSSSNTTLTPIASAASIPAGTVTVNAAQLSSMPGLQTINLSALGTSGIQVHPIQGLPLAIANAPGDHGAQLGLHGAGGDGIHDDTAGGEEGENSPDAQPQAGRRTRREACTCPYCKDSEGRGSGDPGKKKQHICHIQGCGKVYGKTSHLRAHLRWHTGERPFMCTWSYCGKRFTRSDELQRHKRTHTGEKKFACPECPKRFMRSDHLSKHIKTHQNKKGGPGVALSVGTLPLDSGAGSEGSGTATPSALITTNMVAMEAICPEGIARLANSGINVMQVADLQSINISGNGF
Sequence of Heat shock factor protein 1 (Homo sapiens) (Q00613 whole entry, looked up, the tested form may be a part): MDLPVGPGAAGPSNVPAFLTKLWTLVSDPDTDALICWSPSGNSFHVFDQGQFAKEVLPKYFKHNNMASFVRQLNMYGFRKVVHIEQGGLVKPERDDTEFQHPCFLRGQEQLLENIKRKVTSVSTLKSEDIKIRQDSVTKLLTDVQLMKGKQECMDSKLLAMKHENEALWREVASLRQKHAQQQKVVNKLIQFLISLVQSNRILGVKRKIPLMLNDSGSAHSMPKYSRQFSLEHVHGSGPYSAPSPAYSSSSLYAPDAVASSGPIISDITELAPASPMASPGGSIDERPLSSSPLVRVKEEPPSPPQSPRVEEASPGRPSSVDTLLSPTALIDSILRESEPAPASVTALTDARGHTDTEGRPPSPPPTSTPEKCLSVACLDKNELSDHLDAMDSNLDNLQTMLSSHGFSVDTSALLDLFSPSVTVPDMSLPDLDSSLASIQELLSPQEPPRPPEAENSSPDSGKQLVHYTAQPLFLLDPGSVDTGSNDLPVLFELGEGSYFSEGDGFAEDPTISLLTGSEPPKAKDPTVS
Sequence of Paired box protein Pax-6 (Homo sapiens) (P26367 whole entry, looked up): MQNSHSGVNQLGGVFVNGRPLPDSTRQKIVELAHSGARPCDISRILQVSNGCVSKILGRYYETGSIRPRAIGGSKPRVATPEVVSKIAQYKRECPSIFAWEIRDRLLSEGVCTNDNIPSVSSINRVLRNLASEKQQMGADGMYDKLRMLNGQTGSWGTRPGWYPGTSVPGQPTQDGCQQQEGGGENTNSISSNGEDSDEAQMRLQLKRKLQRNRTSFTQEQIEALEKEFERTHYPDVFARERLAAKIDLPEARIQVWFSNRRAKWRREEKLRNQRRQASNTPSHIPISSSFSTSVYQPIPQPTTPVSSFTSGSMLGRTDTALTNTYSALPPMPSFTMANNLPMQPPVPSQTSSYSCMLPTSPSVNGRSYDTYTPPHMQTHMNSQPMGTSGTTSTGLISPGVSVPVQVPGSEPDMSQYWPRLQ
Sequence of Signal transducer and activator of transcription 3 (Homo sapiens) (P40763 whole entry, looked up): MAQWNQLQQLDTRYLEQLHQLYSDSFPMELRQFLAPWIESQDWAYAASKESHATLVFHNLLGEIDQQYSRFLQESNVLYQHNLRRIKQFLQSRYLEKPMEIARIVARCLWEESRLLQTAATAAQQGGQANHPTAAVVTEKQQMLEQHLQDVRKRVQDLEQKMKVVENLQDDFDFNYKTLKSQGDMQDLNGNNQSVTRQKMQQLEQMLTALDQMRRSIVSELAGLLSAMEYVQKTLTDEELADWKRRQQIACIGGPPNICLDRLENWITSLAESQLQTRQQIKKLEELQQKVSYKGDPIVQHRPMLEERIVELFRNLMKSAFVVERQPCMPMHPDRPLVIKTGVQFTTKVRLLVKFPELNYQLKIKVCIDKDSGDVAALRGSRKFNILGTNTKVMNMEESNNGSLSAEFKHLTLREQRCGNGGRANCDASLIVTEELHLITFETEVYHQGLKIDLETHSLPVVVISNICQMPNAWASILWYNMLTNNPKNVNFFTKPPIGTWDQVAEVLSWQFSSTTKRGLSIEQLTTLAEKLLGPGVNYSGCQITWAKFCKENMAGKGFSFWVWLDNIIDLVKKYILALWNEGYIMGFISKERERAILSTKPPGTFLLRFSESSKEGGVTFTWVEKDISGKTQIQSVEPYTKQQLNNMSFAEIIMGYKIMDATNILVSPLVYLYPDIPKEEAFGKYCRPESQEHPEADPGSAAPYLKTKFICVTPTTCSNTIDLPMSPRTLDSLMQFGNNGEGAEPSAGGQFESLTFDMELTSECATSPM
Sequence of Hepatocyte nuclear factor 6 (Homo sapiens) (Q9UBC0 whole entry, looked up): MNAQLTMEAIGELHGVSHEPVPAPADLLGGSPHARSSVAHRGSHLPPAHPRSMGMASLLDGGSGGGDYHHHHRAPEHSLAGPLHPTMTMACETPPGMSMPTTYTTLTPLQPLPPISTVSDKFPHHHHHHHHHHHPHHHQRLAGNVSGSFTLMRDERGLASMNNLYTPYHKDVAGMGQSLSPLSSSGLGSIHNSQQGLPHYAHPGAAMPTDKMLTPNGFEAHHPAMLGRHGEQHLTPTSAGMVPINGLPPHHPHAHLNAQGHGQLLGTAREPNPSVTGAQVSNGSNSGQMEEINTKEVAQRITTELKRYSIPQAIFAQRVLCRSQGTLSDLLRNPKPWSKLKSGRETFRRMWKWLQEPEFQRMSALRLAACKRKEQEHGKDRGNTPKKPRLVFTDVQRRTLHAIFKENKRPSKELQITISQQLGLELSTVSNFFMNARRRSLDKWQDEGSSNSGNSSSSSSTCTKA
Sequence of Hypoxia-inducible factor 1-alpha (Homo sapiens) (Q16665 whole entry, looked up): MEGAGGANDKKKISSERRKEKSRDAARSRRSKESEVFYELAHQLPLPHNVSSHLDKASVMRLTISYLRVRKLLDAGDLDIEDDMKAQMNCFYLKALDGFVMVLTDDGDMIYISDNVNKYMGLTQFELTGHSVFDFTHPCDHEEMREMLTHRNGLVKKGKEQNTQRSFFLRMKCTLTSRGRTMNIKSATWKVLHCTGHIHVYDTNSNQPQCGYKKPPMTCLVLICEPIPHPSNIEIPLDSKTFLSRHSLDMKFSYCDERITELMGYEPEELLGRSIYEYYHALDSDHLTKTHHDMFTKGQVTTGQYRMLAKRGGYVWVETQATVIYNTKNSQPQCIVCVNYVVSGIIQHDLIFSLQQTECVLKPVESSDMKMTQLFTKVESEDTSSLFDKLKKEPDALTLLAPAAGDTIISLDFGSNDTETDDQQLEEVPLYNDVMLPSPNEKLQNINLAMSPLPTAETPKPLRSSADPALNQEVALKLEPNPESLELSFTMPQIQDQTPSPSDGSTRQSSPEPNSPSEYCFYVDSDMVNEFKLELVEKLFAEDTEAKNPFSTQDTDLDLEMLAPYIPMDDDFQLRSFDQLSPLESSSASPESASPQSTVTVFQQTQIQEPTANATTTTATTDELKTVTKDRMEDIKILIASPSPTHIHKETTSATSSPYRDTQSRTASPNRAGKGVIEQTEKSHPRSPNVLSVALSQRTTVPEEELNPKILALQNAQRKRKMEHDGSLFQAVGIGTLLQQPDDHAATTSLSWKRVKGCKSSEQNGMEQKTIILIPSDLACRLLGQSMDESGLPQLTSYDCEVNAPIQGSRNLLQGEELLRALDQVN

In general, AC50 refers to the concentration giving half of the maximal activity seen. With `CN(C)c1ccc(C(=N)c2ccc(N(C)C)cc2)cc1`, the compound was classed as inactive in experiment [1], in [3], in experiment [4], in experiment [10], in experiment [12] and in experiment [13]. Also, the compound was called inactive in experiment [14] and in [15]. Moreover, the AC50 was 23 µM (active) in experiment [2]; 29.4 µM (active) in experiment [5]; 6.69 µM (active) in experiment [6]; 7.5 µM (active) in experiment [7]; 3.16 µM (active) in [8]; 5.82 µM (active) in [9]. Also, the AC50 was 1.28 µM (active) in experiment [11] and 9.76 µM (active) in experiment [16].

On to `O=C(O)CCCC[C@@H]1SC[C@@H]2NC(=O)N[C@@H]21`, for which the outcome in experiment [1], in experiment [2], in experiment [3], in experiment [4], in experiment [17] and in [5] was inactive. Moreover, the compound was classed as inactive in experiment [6], in experiment [7], in [8], in experiment [10], in experiment [11] and in experiment [12]. For the same compound, the call in experiment [14], in [15], in experiment [18] and in experiment [16] was inactive.

Regarding `CCCCC(CC)COCC1CO1` (stereo unspecified), the compound was called inactive in experiment [1], in experiment [3], in experiment [4], in experiment [19], in experiment [17] and in experiment [5]. The outcome in experiment [6], in experiment [8], in experiment [9], in experiment [11], in experiment [12] and in experiment [15] was inactive. Further, the call in [18] was inactive.

With `C[C@]12CCC(=O)C=C1CC[C@@H]1[C@@H]2C(=O)C[C@@]2(C)[C@H]1CC[C@]2(O)C(=O)CO`, the compound was classed as inactive in experiment [1], in experiment [2], in experiment [3], in experiment [4], in [17] and in experiment [5]. Besides, the outcome in [6], in experiment [7], in experiment [8], in experiment [11], in experiment [12] and in experiment [13] was inactive. In addition, the outcome in experiment [14], in [15], in experiment [18] and in [16] was inactive. Besides, the AC50 in experiment [9] is 39.5 µM (active).

Take `CCC(=O)Oc1ccc(/C(CC)=C(\CC)c2ccc(OC(=O)CC)cc2)cc1`: the compound was called inactive in [1], in [3], in experiment [4], in experiment [17], in [10] and in experiment [11]. Besides, the result in [14] and in experiment [15] was inactive. Also, the AC50 was 16.9 µM (active) in experiment [2]; 29.1 µM (active) in experiment [5]; 30.6 µM (active) in [6]; 37.8 µM (active) in experiment [8]; 2.95 µM (active) in experiment [9]; 37.8 µM (active) in experiment [12]. For the same compound, the AC50 in [13] is 23.4 µM (active); in experiment [18] it was 38.2 µM (active); in experiment [16], 26.4 µM (active).

Turning to `Nc1ccc2cc3ccccc3cc2c1`, the compound was called inactive in experiment [1], in experiment [2], in experiment [3], in experiment [4], in experiment [5] and in experiment [6]. The compound was called inactive in experiment [8], in experiment [10], in experiment [11], in experiment [12], in [13] and in experiment [15]. The call in [16] was inactive. Besides, in experiment [9], the AC50 was 13.2 µM (active).

Take `CCC(CO)CO`: the result in experiment [1], in [2], in [3], in experiment [4], in experiment [17] and in experiment [5] was inactive. Besides, the call in experiment [6], in [8], in experiment [9], in experiment [10], in [11] and in experiment [12] was inactive. Also, the compound was called inactive in experiment [16].
